# FMDV inh = High Throughput Screening for Foot and Mouth Disease Virus Antivirals | FMDV antiviral cell-based qHTS | Potency, µM (titrated, usually from 57.9 µM), without a hit: at the top dose activity change, negative = inhibition, usual class: inhibitors | 410,000 compounds, 1.2% hits; calls by dose curve; tested in HEK293T cells; also: read-out not given here; potency is read from the fitted curve at half-maximal effect; nearly all actives have a fitted effect of over 45% in size
# Lassa entry inh = qHTS for Inhibitors of binding or entry into cells for Lassa Virus | Lassa virus pseudotype entry inhibition, cell reporter | Potency, µM (highest dose often 37.9 µM), for inactives: at the highest dose activity change, negative = inhibition, usual class: inhibitors | 300,000 compounds, 1.2% hits; calls by dose curve; tested in HEK293 cells; also: potency is read from the fitted curve at half-maximal effect; nearly all actives have a fitted effect of over 50% in size
# HCMV inh = qHTS Assay for inhibitors of the human cytomegalovirus (HCMV); HFF cells, HCMV-luciferase reporter, 72 h; stronger effect = lower value; activity change, negative = inhibition, % at 57.5 µM; 410,000 compounds, 4.5% hits; in the data active = activity change below about -60%; inconclusive = no clear call, values can overlap the other calls; inactive = above about -39%
#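 Two compound doses tested in HFFs infected with HCMV-luciferase, MOI 1 PFU/cell, 72 h at 37C. Lysate luminescence read with OneGlo; data normalized against buffer-only and 10uM Salinomycin inhibitor controls.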
# MARV entry inh = qHTS for inhibitors of binding or entry into cells for Marburg Virus | Marburg virus pseudotyped entry inhibition, cell reporter | Potency, µM (highest dose often 37.8 µM), inactives show at the top dose activity change, negative = inhibition, most hits filed as inhibitors | 300,000 compounds, 1.8% hits; calls by dose curve; tested in HEK293 cells; also: potency is read from the fitted curve at half-maximal effect
# * hit, by the source's call; ? = inconclusive; . = not tested or not shown; [ ] = remark or other dose. Only some compounds are listed: those with a hit (about 6.2% of all), similar ones and a draw of the others. % is scaled to controls: 0 for no effect and ±100 for the full control effect.
SMILES,FMDV inh,Lassa entry inh,HCMV inh,MARV entry inh
COc1ccccc1CNC(=O)Cc1csc(NC(=O)Nc2ccccc2OC)n1,-27%,?,-4,?
CC(=O)c1cc(-c2ccccc2)n(CC(=O)NCc2ccccc2C)c1C,-8%,.,7,-11%[46.1 µM]
CCOC(=O)N1CCC(n2c(SCC(=O)Nc3nccs3)nc3ccsc3c2=O)CC1,-2%,?,-90*,?
COc1cc(C2CC(=O)N(Cc3cccc(F)c3)c3ccccc3S2)cc(OC)c1OC (stereo unspecified),25µM*,.,-95*,-13%[46.1 µM]
COc1ccc(CNc2nccs2)cc1OC,-11%,1%,8,3%
Cc1ncc2c(c1CNS(=O)(=O)N(C)C)CCN(C(=O)/C=C/c1ccccc1)C2,8%,.,.,.
Cc1ccc(-c2ccc(=O)n(CC(=O)NCCN3CCCCC3C)n2)cc1 (stereo unspecified),.,-4%,-18,5%
COc1ccc(-c2cc3c(c4c2ccn4C)C2CCC3C2)cc1OC (stereo unspecified),-22%,.,-60*,?
COc1ccc([C@@H]2CC=C(C(=O)O)CN2S(=O)(=O)c2ccc(C)cc2)cc1OC,-1%,.,-64*,.
CCOc1ccc(CNC(=O)c2ccc3c(c2)c(C)c(C)n3Cc2ccccc2)cc1OC,-27%,-2%[46.1 µM],?,.
CCCN(CCC)CCNC(=O)c1cn(C)c(=O)c2c1c1ccccc1n2C,?,12%[46.1 µM],46,?
O=C(NCc1nnc(SCc2ccccc2)n1-c1ccc(F)cc1)C12CC3CC(CC(C3)C1)C2,25µM*,-25%,20,?
CCN(CC)c1ccc(/C=C2\C(=O)N(c3nnc(C)c(=O)[nH]3)N=C2C)cc1,28µM*,?,-22,?
Cc1ccc([N+](=O)[O-])cc1S(=O)(=O)Nc1ccc(C(=O)N(C)C)cc1,0%,9%,?,6%[46.1 µM]
O=C(Nc1ccc(F)cc1F)c1ccc(-n2cnnc2)cc1,-10%,8%[46.1 µM],15,.
C/C(=N\NC(N)=S)C12CC3CC(CC(C3)C1)C2,.,?,-69*,?
N#CC1=C(SCC(=O)NC23CC4CC(CC(C4)C2)C3)NC(=O)C(C#N)C12CCCCC2 (stereo unspecified),?,-27%,-66*,?
CC(=O)N1CCc2c(sc(NC(=O)c3ccc([N+](=O)[O-])o3)c2C#N)C1,36%,.,-98*,.
CC(=O)N1c2ccc(S(=O)(=O)NCC3CCC(C(=O)Nc4ccc(F)cc4)CC3)cc2CC1C (stereo unspecified),35µM*,?,-26,.
Cc1cc(C)c2nc(NNC(=O)c3ccc(S(=O)(=O)N4CCCCC4)cc3)sc2c1,-6%,?,-96*,?
CC1OC(O[C@@H]2C(O)CC(O[C@@H]3C(O)C[C@@H](OC4CC[C@]5(C)[C@H](CC[C@H]6[C@@H]5CC[C@]5(C)C(C7=CC(=O)OC7)C(O)C[C@@]65O)C4)OC3C)OC2C)CC(O)C1O (stereo partly specified),-29%,.,.,.
Cn1nc(CC(=O)Nc2ccc(N3CCN(C(=O)OC(C)(C)C)CC3)cc2)c2ccccc2c1=O,?,0%,-79*,21%
CCCCC(=O)Nc1cc(C)c(O)c(-c2nc3ncccc3o2)c1,-11%,8%[46.1 µM],-17,4%[46.1 µM]
O=C(c1ccc(CNS(=O)(=O)c2ccccc2)cc1)N1CCN(Cc2ccccc2)CC1,?,?,-76*,?
COc1ccccc1NC(=O)CSCc1cc(=O)c2c(C)cc(C)cc2[nH]1,-11%,-18%[46.1 µM],9,.
SMILES,FMDV inh,Lassa entry inh,HCMV inh,MARV entry inh
O=S(=O)(c1cccc(F)c1)N1CCN(c2ncnc3scc(-c4ccc(F)cc4)c23)CC1,?,?,-28,?
CC(NC1CCCCC1)C(O)C12CC3CC(CC(C3)C1)C2 (stereo unspecified),-14%,?,-23,7.3µM*
Cc1cc(C)c2c(NC(=S)NC(=O)c3ccccc3)nn(C)c2n1,2%,23%,22,27%[46.1 µM]
COc1ccc(C(=O)NC2CCCCCC2)cc1S(=O)(=O)N1CCCc2ccccc21,19%,7.1µM*,-62*,?
Cc1cc(/C=C\c2ccc3cc(N(C)C)ccc3[n+]2C)c(C)n1-c1ccccc1,20µM*,.,.,.
CCC(=NCc1ccco1)c1c(O)n(-c2ccccc2)c(=O)[nH]c1=O,-20%,?,36,13%
CCCCCCCCN1C(=O)[C@H](CC(=O)NCc2ccc(OC)c(OC)c2)C[C@@]2(C(=O)OC)CC(C)(C)CC=C12,?,.,11,.
COc1ccc2c3c1O[C@H]1C[C@H](O)C=C[C@@]31CCN(C)C2,-22%,.,.,.
COc1ccc(CNC(=O)c2cc(S(=O)(=O)N3CCCCC3)ccc2Cl)cc1OC,14µM*,-26%,-64*,?
CC(C)c1ccc(/C=N/NC(=O)c2ccccn2)cc1,13µM*,?,69,5µM*
O=C(NCCCN1CCCCCC1)C(c1ccccc1)C1CCCCC1 (stereo unspecified),-22%,.,.,.
CC(C)(C(=O)N1CCC1(C)C(=O)NS(=O)(=O)c1ccc(Cl)s1)c1ccccc1 (stereo unspecified),40%,.,5,.
O=C(NC(Cc1c[nH]c2ccccc12)C(=O)Nc1ccc(F)c([N+](=O)[O-])c1)c1cccs1 (stereo unspecified),-24%,0.58µM*,-87*,0.79µM*
CN(C)c1ccc(/C=N\NC(=O)c2csnn2)cc1,-24%,?,94,14µM*
CCOc1ccc(-n2c(SCc3cc(=O)oc4cc(C)c(C(C)C)cc34)nnc2-c2cccnc2)cc1,-22%,-5%,-80*,-21%
CC(C)(C)c1ccc(CC(=O)N2CCC2(C)C(=O)Nc2cnc3ccccc3c2)cc1 (stereo unspecified),20µM*,.,?,.
O=C(CC(c1cccs1)N1Cc2ccccc2C1=O)Nc1ccc(F)cc1 (stereo unspecified),18%,2%[46.1 µM],1,.
O=C(c1cccc(S(=O)(=O)N2CCCC2)c1)N1CCCc2ccccc21,3%,-1%[46.1 µM],-13,?
Cc1nc2ccc(NS(=O)(=O)c3ccc(F)c(C)c3)cc2[nH]1,-10%,.,-60*,.
[N-]=[N+]=NC(c1ccccc1)C(NC(=O)c1cc(C(F)(F)F)cc(C(F)(F)F)c1)c1ccccc1 (stereo unspecified),25µM*,.,?,.
O=C1CCC[C@H]2[C@@H](Cc3ccccc3)[C@@H](NS(=O)(=O)c3ccc(Cl)cc3)CC[C@]23CCCN13,.,.,-92*,.
CCN(CC)C(=O)C1CCCN(c2ncnc3c2cnn3-c2cccc(C)c2)C1 (stereo unspecified),14µM*,-9%,-37,?
Cc1cccc[n+]1CCCCCCCCCC[n+]1ccccc1C,-7%,?,?,?
CCOc1ccc(CC(=O)Nc2c(C(=O)c3ccc(Cl)cc3)oc3ccccc23)cc1OCC,?,1%[46.1 µM],-23,?
COc1ccc(NS(=O)(=O)c2cccc(NC(=O)CCC(=O)c3ccc(Cl)cc3)c2)cc1,?,?,-83*,?
SMILES,FMDV inh,Lassa entry inh,HCMV inh,MARV entry inh
Cc1cc(/C=C(\C#N)C(=O)N2CCOCC2)c(C)n1C1CCCC1,-3%,.,-84*,4%
COc1ccc(N(C(=O)/C=C/C(=O)Nc2cc(C)on2)C(C(=O)NC2CCCC2)c2ccccc2C)cc1 (stereo unspecified),20%,?,-64*,9.2µM*
CNc1ncn(-c2c(C)cccc2C)c(=O)n1,.,.,-99*,.
Cc1cc(C)n(CCc2nc(-c3cccs3)cs2)n1,0%,-10%,20,5%
CCOc1ccc(NC(=O)CN2C(=O)CCSc3ccc(S(=O)(=O)N4CCCC4)cc32)cc1,?,21%[46.1 µM],4,.
COc1ccc(CNC(=O)c2cnc(N3CCN(Cc4ccccc4C#N)C3=O)s2)cc1OC,.,.,0,.

# From PubChem BioAssay
